Inconclusive results are not listed. Entries that show only a call come without a potency. Active and inactive are the calls of the source. The call rests on the fitted dose curve; in most records, active means well fitted cell-killing curve with a large enough effect; inconclusive means small, poorly fitted or top-dose-only effect; inactive means flat fitted curve, though single readings scatter.
Experiment: qHTS of pediatric cancer cell lines to identify multiple opportunities for drug repurposing: Primary screen for RD cells (AID 1347104); further: nearly all actives have a fitted effect of over 55% in size
Details: RD rhabdomyosarcoma viability, CellTiter-Glo luminescence, 48 h; series mostly up to 46 µM
From the text: Drug repurposing or repositioning has been offered as a strategy for drug development in oncology programs. This approach has special potential for childhood cancers and other rare or orphan diseases, where the expected return on new drug development has been a disincentive to pharmaceuticals. […] In this project we exploit the poly-pharmacology of drugs to discover new indications via phenotypic screening of a panel of 19 well-characterized cell lines derived from solid tumors seen in children and adolescents. The goal is to identify approved drugs with previously unrecognized anticancer properties that has the potential to reveal new mechanisms and biological processes involved in carcinogenesis or drug resistance. We employed a titration-based paradigm (quantitative high-throughput screening or qHTS), where all compounds were tested at multiple concentrations for their effect on cell viability. Concentration-response curves (CRCs) were derived directly from the primary screen, and both potency and efficacy values were used to identify compounds with robust bioactivity profiles. We screened the NIH Chemical Genomics Center (NCGC) Pharmaceutical Collection (NPC) and Mechanism Interrogation Plate (MIPE) small molecule collections of approved and investigational compounds against these cell lines; and measured metabolically active cells after 48 hours of compound treatment as a proxy for cell viability. […] Assay Submitter: Nathalia J. Martinez, National Center for Advancing Translational Sciences, National Institutes of Health, Rockville, MD, USA; email: natalia.martinez@nih.gov Shen, M et al. Quantitative high-throughput phenotypic screening of pediatric cancer cell lines identifies multiple opportunities for drug repurposing. Oncotarget 2017 Dec 19;9(4):4758-4772. PMID 29435139.
The cells were obtained from University of North Carolina (UNC), Pediatric Preclinical Testing Program (PPT), and Coriell Institute (CI). qHTS cell viability assay: Cells were assayed in growth media at a density of 500-1,000 cells/well. Five microliters of cells were dispensed into 1,536-well, white, solid-bottom, TC-treated plates (Greiner Bio One) using a multidrop dispenser and incubated at 37 degrees C, 5% CO2, under a humidified atmosphere for 5 hours. Twenty-three nanoliters of compounds and controls (neutral control DMSO or positive control bortezomib at final concentration of 2.3 µM) were subsequently transferred by Kalypsys pintool. For primary screens, the MIPE collection was tested at 11-point dilutions (final concentrations range from 0.78 nM to 46 µM) and the NPC collection at 8-point dilutions (final concentrations range from 0.59 nM to 46 µM). Compounds tested in follow-up screens were assayed at 11-point dilutions. Cells were incubated for 48 hours, followed by addition of 3 µL of CellTiter-Glo (Promega). After a 15 min incubation at room temperature, samples were analyzed for luminescence intensity using a ViewLux High-throughput CCD imager equipped with clear filters.
Potency means the concentration at half of the fitted maximal effect.

| SMILES | Potency |
| --- | --- |
| C#C[C@]1(O)CC[C@H]2[C@@H]3[C@H](C)CC4=C(CCC(=O)C4)[C@H]3CC[C@@]21C | inactive |
| CCc1cc(Cl)c(OC)c(C(=O)NC[C@@H]2CCCN2CC)c1O | inactive |
| C[N+]1(CC2COC(c3ccccc3)(C3CCCCC3)O2)CCCCC1 (stereo not given) | inactive |
| CCCCN1C[C@H](O)[C@@H](O)[C@H](O)[C@H]1CO | inactive |
| CN(C)CCOC(=O)C(c1ccccc1)C1(O)CCCC1 (stereo not given) | inactive |
| NC(=S)N/N=C/c1cccnc1 | inactive |
| OC[C@H]1O[C@@H]2O[C@H]3[C@H](O)[C@@H](O)[C@@H](O[C@H]4[C@H](O)[C@@H](O)[C@@H](O[C@H]5[C@H](O)[C@@H](O)[C@@H](O[C@H]6[C@H](O)[C@@H](O)[C@@H](O[C@H]7[C@H](O)[C@@H](O)[C@@H](O[C@H]8[C@H](O)[C@@H](O)[C@@H](O[C@H]1[C@H](O)[C@H]2O)O[C@@H]8CO)O[C@@H]7CO)O[C@@H]6CO)O[C@@H]5CO)O[C@@H]4CO)O[C@@H]3CO | inactive |
| Cc1ccc2c(Br)cc(Br)c(O)c2n1 | 10.6 µM (active) |
| COP(=O)(OC)OC(c1ccc(Cl)cc1)P(=O)(OC)OC (stereo not given) | inactive |
| CCC1NC(=O)c2cc(S(N)(=O)=O)c(Cl)cc2N1 (stereo not given) | inactive |
| C[C@@]12C(=O)OC(=O)[C@]1(C)C1CCC2O1 | 4.73 µM (active) |
| CC(O)Cn1cnc2c1c(=O)n(C)c(=O)n2C (stereo not given) | inactive |
| C[C@@H](O)[C@H]1C(=O)N2C(C(=O)O)=C(S[C@@H]3CN[C@H](CNS(N)(=O)=O)C3)[C@H](C)[C@H]12 | inactive |
| C[C@]12CCC(=O)C=C1C=C[C@@H]1[C@@H]2CC[C@@]2(C)[C@H]1CC[C@@]21CCC(=O)O1 | inactive |
| Oc1c(Cl)cc(Cl)c(Cl)c1Cc1c(O)c(Cl)cc(Cl)c1Cl | 11.9 µM (active) |
| Cc1cn([C@H]2C[C@H](F)[C@@H](CO)O2)c(=O)[nH]c1=O | inactive |
| Cc1ccc(S(=O)(=O)NC(=O)NC2CCCC2)cc1 | inactive |
| C[N+]1(C)CCC(=C(c2ccccc2)c2ccccc2)CC1 | inactive |
| CCCN(CCC)S(=O)(=O)c1ccc(C(=O)O)cc1 | inactive |
| COc1cc(C(=O)N2CCCCCCC2)cc(OC)c1OC | inactive |

| SMILES | Potency |
| --- | --- |
| C=C[C@H]1CN2CC[C@H]1C[C@@H]2[C@@H](O)c1ccnc2ccc(OC)cc12 | inactive |
| Oc1ccccc1C=NCc1ccccc1 | inactive |
| COc1cc([C@H]2Oc3cc([C@H]4Oc5cc(O)cc(O)c5C(=O)[C@@H]4O)ccc3O[C@@H]2CO)ccc1O | inactive |
| CC(=O)NCCCCCC(=O)O | inactive |
| O=C(NCCc1c[nH]c2ccccc12)c1cccnc1 | inactive |
| CCC(CC)(CC(=O)Nc1cccc(/C=C/c2nc(C3CCC3)cs2)c1)C(=O)O | inactive |
| C/C=C/c1ccc(O)c(OC)c1 | inactive |
| O=C1C(CCS(=O)c2ccccc2)C(=O)N(c2ccccc2)N1c1ccccc1 (stereo not given) | inactive |
| CCN(CC)CCOc1ccccc1C(=O)CCc1ccccc1 | inactive |
| Cc1ncc(CO)c(C=O)c1O | inactive |
| O=C(NC1CCN(CCc2c[nH]c3ccccc23)CC1)c1ccccc1 | inactive |
| CCN(CC)CCNC(=O)c1cc(Br)c(N)cc1OC | inactive |
| CN1CCN(c2c(F)cc3c(=O)c(C(=O)O)cn4c3c2SCC4)CC1 | inactive |
| c1ccc(-c2nc[nH]c2-c2ccccc2)cc1 | inactive |
| O=C1[C@H](CC[C@H](O)c2ccc(F)cc2)[C@@H](c2ccc(O)cc2)N1c1ccc(F)cc1 | inactive |
| CC(C(=O)O)c1cccc(Oc2ccccc2)c1 (stereo not given) | inactive |
| C#C[C@]1(O)CC[C@H]2[C@@H]3CCc4cc(OC)ccc4[C@H]3CC[C@@]21C | inactive |
| C#C[C@]1(OC(C)=O)CC[C@H]2[C@@H]3CCC4=C/C(=N/O)CC[C@@H]4[C@H]3CC[C@@]21CC | 29.9 µM (active) |
| CC1(C)OC[C@@H]2O[C@@]3(C(=O)O)OC(C)(C)O[C@H]3[C@@H]2O1 | inactive |
| CCN1CCN(C(=O)N[C@@H](C(=O)N[C@@H]2C(=O)N3C(C(=O)O)=C(CSc4nnnn4C)CS[C@H]23)c2ccc(O)cc2)C(=O)C1=O | inactive |
